According to ChEMBL document CHEMBL3988442, “University of Dundee, Small-Polar-MMV Screening Library” (2021):

Columns and labels:
[1] = target: T1, Aspartate--tRNA(Asp/Asn) ligase (Mycobacterium tuberculosis (strain ATCC 25618 / H37Rv)) (UniProt P9WFW3); experiment: Assay for Asp RNA synthetase-1 from Mycobacterium tuberculosis; type: functional; design: scale not given: direction of the effect not stated beside the values; conditions: 30 µM; also: in the data most compounds retested in dose-response had high values
T1 sequence (whole entry): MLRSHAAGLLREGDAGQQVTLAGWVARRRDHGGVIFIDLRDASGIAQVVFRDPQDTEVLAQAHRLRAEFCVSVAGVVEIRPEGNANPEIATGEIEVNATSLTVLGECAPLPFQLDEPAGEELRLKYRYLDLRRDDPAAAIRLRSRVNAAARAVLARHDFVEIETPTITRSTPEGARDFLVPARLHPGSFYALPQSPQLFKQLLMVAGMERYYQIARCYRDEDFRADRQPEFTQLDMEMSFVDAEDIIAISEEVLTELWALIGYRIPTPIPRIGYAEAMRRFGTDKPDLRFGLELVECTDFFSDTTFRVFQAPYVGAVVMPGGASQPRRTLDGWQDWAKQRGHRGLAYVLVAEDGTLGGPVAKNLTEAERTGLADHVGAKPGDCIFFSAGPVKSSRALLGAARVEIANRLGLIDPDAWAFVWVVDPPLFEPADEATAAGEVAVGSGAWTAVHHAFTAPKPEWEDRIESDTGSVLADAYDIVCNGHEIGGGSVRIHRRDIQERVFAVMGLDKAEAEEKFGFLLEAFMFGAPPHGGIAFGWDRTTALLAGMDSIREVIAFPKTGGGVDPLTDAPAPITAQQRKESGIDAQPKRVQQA

[2] = target: Shiga toxin 2 (Escherichia coli O157:H7) (UniProt P09385+P09386); experiment: E. coli 0.157:H7 Shiga Toxin SOP - stx2 screening assay; type: functional; design: scale not given: direction of the effect not stated beside the values; conditions: 30 µM

SMILES | Percent Effect [1] [%] | Percent Effect [2] [%]
Cc1cc(C)n(C2CCCN(C(=O)c3ccc(NC4CC4)nc3)C2)n1 (stereo not drawn) | -1.9 | 27
Cc1nc(C)c(CC(=O)Nc2nnc(C)s2)c(=O)[nH]1 | -2.12 | 19
Cc1c(I)cccc1C(=O)NCC1(CO)CC1 | 0.747 | 0.906
COc1cc(CN2CC[C@@]3(CCCO3)[C@@H](O)C2)ccc1F | 4.99 | 3
CS(=O)(=O)N1CCC(O)(Cn2c(C3CC3)nc3ccccc3c2=O)CC1 | 1.5 | 11.1
Cc1ccc(Cc2cnc(NC(=O)C3CNC(=O)N3)s2)cc1F (stereo not drawn) | -6.24 | -17.9
Cc1cn2c(n1)CCC(NC(=O)c1c[nH]c(C)n1)C2 (stereo not drawn) | -7.1 | 14.6
CC(=O)Nc1ccc(S(=O)(=O)NC(=O)CCC2CCCO2)cc1 (stereo not drawn) | 2.52 | -2.77
c1ccc2sc(CN3CCCC3c3noc(C4CC4)n3)nc2c1 (stereo not drawn) | -1.34 | 3.03
c1coc(-c2noc(CN3CCCC(Cn4cncn4)C3)n2)c1 (stereo not drawn) | -6.28 | -10.4
Cn1cc(C(=O)N2CCC(Cc3nccs3)CC2)cn1 | 2.4 | 59.9
O=C(NCc1nnc2n1CCCCC2)N1CCc2sccc2C1 | -4.29 | -45.2
COc1ccc(CNC(=O)NC2CCN(CC(F)F)CC2)cc1C | -0.127 | -3.6
CC(C)NC(=O)N1CCN(S(=O)(=O)C2CC2)CC2(CC(=O)N(C)C2)C1 (stereo not drawn) | -1.56 | -20.5
Cc1ccccc1C1(CNC(=O)NCCc2nnc3n2CCC3)CC1 | -1.38 | -0.461
Cc1ccc(NC2CCN(C(=O)CCc3ccco3)CC2)nn1 | 0.0874 | 19.2
Cc1nc(NCCc2ccc(Cl)cc2)cc(C(=O)N2CCOCC2)n1 | 12.1 | -64.7
COc1ccc(C)cc1S(=O)(=O)NCC(c1cccn1C)N(C)C (stereo not drawn) | -4.54 | 2.58
O=C(NCCNc1cnccn1)N1CCN(Cc2cccnc2)CC1 | -4.35 | -68.8
